This is an account of results in PubChem BioAssay (NCATS).

Results filed as inconclusive are left out. Unmarked numbers belong to inactive results. The source made the active and inactive calls. Calls follow the shape of the dose curve; as a rule, active = well fitted inhibition curve with a large enough effect; inconclusive = small, poorly fitted or top-dose-only effect; inactive = no such curve, though single readings can be large or run the other way.
Potency is read from the fitted curve at half-maximal effect.

This test in a line: qHTS to identify inhibitors of the type 1 interferon - major histocompatibility complex class I in skeletal muscle: primary screen against the NCATS Mechanism Interrogation Plate v5.0 (MIPE) Libary (AID 1347411). Also: nearly all actives have a fitted effect of over 65% in size.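 As to activity change, negative = inhibition: plate controls were vehicle for no effect and reference inhibitor for full effect.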 To be noted: iHSKM cells + IFN-b, HiBiT-tagged MHC-I luminescence, 24 h; series mostly up to 45.8 µM; activity change, negative = inhibition: at the top concentration. The gist of the method: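 HLA-B HiBit myoblasts, dexamethasone-free medium + 4 ng/ml IFN-b, 24 h compound, 11-pt 1:3 from 46 uM final. Readout: Nano-Glo HiBiT lytic luminescence after 10 min lysis, RT.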
In general terms: qHTS replaces the single test concentration by a dilution series.
Regarding `O=C(NCCS(=O)(=O)c1ccc(C(F)(F)F)cn1)c1ccc(Cl)cc1`, the “activity change, negative = inhibition” value is -2.81%.
For `CC(C)(C)c1cc(C(C)(C)C)c(NC(=O)c2c[nH]c3ccccc3c2=O)cc1O`, the Potency is 23.4 µM (active).
Take `COc1ccc(CC2c3cc(OC)c(OC)cc3CC[N+]2(C)CCC(=O)OCCCCCOC(=O)CC[N+]2(C)CCc3cc(OC)c(OC)cc3C2Cc2ccc(OC)c(OC)c2)cc1OC` (centres undefined): the “activity change, negative = inhibition” value is -28%.
As for `O=C(O)[C@H](Cc1c[nH]c2ccccc12)N1C(=O)c2ccccc2C1=O`, the “activity change, negative = inhibition” value was -36.2%.
Consider `c1cc(-c2cnn3cc(-c4ccc(OCCN5CCCCC5)cc4)cnc23)ccn1`, for which the Potency was 10.4 µM (active).
For `CC[C@H](CO)Nc1nc(NCc2ccccc2)c2ncn(C(C)C)c2n1`, the Potency is 29.4 µM (active).
As to `COC(=O)C1=C(C)NC(C)=C(C(=O)OCCN2CCN(C(c3ccccc3)c3ccccc3)CC2)C1c1cccc([N+](=O)[O-])c1` (centres undefined), the “activity change, negative = inhibition” value was -38.8%.
For `Cc1cc(Nc2cc(NC(=O)c3c(Cl)cccc3Cl)ccn2)nc(N)n1`, the Potency is 4.66 µM (active).
`CN1CC[C@@H](c2c(O)cc(O)c3c(=O)cc(-c4ccccc4Cl)oc23)[C@@H](O)C1`: the Potency is 0.739 µM (active).
For the compound `O=c1[nH]c(=O)n(C2CCCO2)cc1F` (centres undefined), the “activity change, negative = inhibition” value is 1.14%.
For `C=CC(=O)Nc1cc2c(Nc3ccc(F)c(Cl)c3)ncnc2cc1OCCCN1CCOCC1`, the Potency was 11.7 µM (active).
Regarding `CC(C)C[C@H](NC(=O)CNC(=O)c1cc(Cl)ccc1Cl)B(O)O`, the Potency was 0.104 µM (active).
Regarding `Nc1nc(-c2nn(Cc3ccccc3F)c3ncccc23)nc(N)c1N1CCOCC1`, the “activity change, negative = inhibition” value was -1.05% [at 15.5 µM].
The same measure, in the same setting: the same measure for `C[C@@H]1CN(CC(=O)Nc2ccc3c(c2)Cc2cccc(-c4cc(=O)cc(N5CCOCC5)o4)c2S3)C[C@H](C)O1`: -29.1%.
As for `Cc1ccc(-c2ncn(-c3ccc(Nc4nccc(-c5cccc(N6CCOCC6)c5)n4)cc3)n2)cn1`, the Potency is 0.829 µM (active).
As to `Cc1ccc(NC(=O)C2(c3ccc4c(c3)OC(F)(F)O4)CC2)nc1-c1cccc(C(=O)O)c1`, the “activity change, negative = inhibition” value was -16.4%.
For `O=c1[nH]nc(Sc2ncc([N+](=O)[O-])s2)n1-c1ccc2c(c1)OCCO2`, the Potency is 6.58 µM (active).
Turning to `COc1ccc(CC2SC(=O)NC2=O)cc1C(=O)NCc1ccc(C(F)(F)F)cc1` (centres undefined), the “activity change, negative = inhibition” value was 1.95%.
On the same count and under the same terms, the value for `CNC(=O)c1ccc(-c2cnc3ncc(Cc4ccc5ncccc5c4)n3n2)cc1F` was 2.59%.
Turning to `CN(C)CCCN=c1c2ccccc2n(C)c2[nH]c(=O)n(C)c(=O)c12`, the Potency is 16.5 µM (active).
In the case of `COc1ccc2c(OCc3nnc4ccc(-c5ccccc5)nn34)ccnc2c1`, the “activity change, negative = inhibition” value was -21.7%.
Turning to `CC(C)(C)c1cnc(CSc2cnc(NC(=O)C3CCNCC3)s2)o1`, the Potency was 0.262 µM (active).
On to `CN1CCN(c2cc(C(=O)Nc3ccc4c(c3)-c3c(c(C(N)=O)nn3-c3ccc(F)cc3)CC4)c(Cl)cn2)CC1`, for which the Potency was 18.6 µM (active).
In the case of `CC(=O)OCCN1C(=O)c2c(C)nc3ccc(S(=O)(=O)N4CCOCC4)cc3c2C1=O`, the “activity change, negative = inhibition” value was 5.08%.
As for `Cc1cc(Nc2nc(N[C@@H](C)c3ccc(F)cc3)c(C#N)cc2F)n[nH]1`, the Potency was 2.08 µM (active).
In the case of `CC(=O)OCC(=O)[C@@]1(O)[C@H](C)C[C@H]2[C@@H]3C=C(C)C4=Cc5c(cnn5-c5ccccc5)C[C@]4(C)[C@@H]3[C@@H](O)C[C@@]21C`, the “activity change, negative = inhibition” value is 3.21%.
`C[C@@H](Oc1cc(-n2cnc3ccc(CN4CCN(C)CC4)cc32)sc1C(N)=O)c1ccccc1C(F)(F)F`: the Potency is 20.8 µM (active).
Consider `CCN1CCN(CC(=O)Nc2ccc(-c3cccc4c(=O)cc(N5CCOCC5)oc34)c3sc4ccccc4c23)CC1`, for which the “activity change, negative = inhibition” value was 4.22% [at 15.5 µM].
Turning to `COCCn1c2c([n+](Cc3cnccn3)c1C)C(=O)c1ccccc1C2=O`, the Potency was 2.34 µM (active).
Regarding `O=C(NC1CCNCC1)c1[nH]ncc1NC(=O)c1c(Cl)cccc1Cl`, the Potency was 0.262 µM (active).
As for `O=C(NCCCNc1nc(Nc2cccc(NC(=O)N3CCCC3)c2)ncc1I)c1cccs1`, the “activity change, negative = inhibition” value was -6.08%.
With `CC[C@@H]1C(=O)N(C)c2cnc(Nc3ccc(C(=O)NC4CCN(C)CC4)cc3OC)nc2N1C1CCCC1`, the Potency was 16.5 µM (active).
Still for that read-out and setting: the same measure for `CN(c1ncccc1CNc1nc(Nc2ccc3c(c2)CC(=O)N3)ncc1C(F)(F)F)S(C)(=O)=O`: 4.66 µM (active); for `CC(C)c1ccc(Cn2ccc3c4c(N)nc(NC5CC5)nc4ccc32)cc1`: 4.66 µM (active); for `Cc1nc2cnc3ccc(C#Cc4cccnc4)cc3c2n1-c1ccc(C(C)(C)C#N)cc1`: 14.7 µM (active).
The same measure, in the same setting: the same measure for `COC(=O)C[C@](O)(CCCC(C)(C)O)C(=O)O[C@@H]1C(OC)=C[C@]23CCCN2CCc2cc4c(cc2[C@H]13)OCO4`: 0.093 µM (active).
As for `CN1c2cc(O)c(N=NC(N)=O)cc2CC1S(=O)(=O)O` (centres undefined), the “activity change, negative = inhibition” value is -18.3%.
In the case of `CC1(C)CCC(c2ccc(Cl)cc2)=C(CN2CCN(c3ccc(C(=O)NS(=O)(=O)c4ccc(N[C@H](CCN5CCOCC5)CSc5ccccc5)c(S(=O)(=O)C(F)(F)F)c4)cc3)CC2)C1`, the “activity change, negative = inhibition” value is -28.2%.
Consider `C=CC(=O)Nc1cc2c(Nc3ccc(F)c(Cl)c3)ncnc2cc1C#CC(C)(C)N1CCN(C)CC1`, for which the Potency was 8.29 µM (active).
